AMA1-RON2 inh: disrupts binding of P. falciparum AMA1 to RON2; 0.2% of 360,000 active; Potency, µM (top dose mostly 58.2 µM), without a hit: at the top dose activity change, negative = inhibition, usual class: inhibitors; AlphaScreen AMA1-biotinylated RON2 peptide binding;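 also: potency is read from the fitted curve at half-maximal effect; 0% = vehicle wells and -100% = peptide control; nearly all actives have a fitted effect of over 45% in size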
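AMA1 (3D7) with his tag at 25 nM final met compounds first, then biotinylated RON2 peptide at 25 nM; detection used donor plus acceptor beads, 10 µg/mL apiece, read by AlphaScreen after 30 min at room temperature.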
AmpC no deterg: AmpC beta-lactamase inhibition without detergent. Potency, µM (doses to about 57.1 µM), inactives show at the top dose activity change, negative = inhibition, usual class: inhibitors. AmpC nitrocefin hydrolysis, absorbance 480 nm, 0.0001% Triton. 0.52% of 330,000 active;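 also: potency is read from the fitted curve at half-maximal effect; plate controls were no compound for no effect and no enzyme for full effect; nearly all actives have a fitted effect of over 20% in size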
Target sequence (P00811 whole entry, looked up): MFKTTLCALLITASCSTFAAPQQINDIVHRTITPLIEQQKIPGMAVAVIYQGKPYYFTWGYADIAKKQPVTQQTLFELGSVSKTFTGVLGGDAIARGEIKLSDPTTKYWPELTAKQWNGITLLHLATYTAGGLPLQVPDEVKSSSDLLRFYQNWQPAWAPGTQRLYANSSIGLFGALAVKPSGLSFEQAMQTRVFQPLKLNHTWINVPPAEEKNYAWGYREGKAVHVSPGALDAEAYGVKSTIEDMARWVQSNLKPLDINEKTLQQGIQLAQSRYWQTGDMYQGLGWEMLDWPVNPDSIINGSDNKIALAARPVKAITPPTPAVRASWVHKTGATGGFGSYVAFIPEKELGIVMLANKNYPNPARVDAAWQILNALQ
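AmpC (5.3 nM in the dispensed reagent) in 20 mM phosphate pH 7.0 with 0.01% (detergent screen) or 0.0001% Triton X-100 was preincubated with compounds for 15 min at room temperature. Nitrocefin was then added from an 800 uM solution, and hydrolysis was followed at 480 nm.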
SARS PLpro yeast-1: SARS-CoV PLP inhibition in yeast; S. cerevisiae expressing SARS-CoV PLpro, growth rescue; Potency, µM (top dose mostly 32.9 µM), inactives show top-dose activity, positive = growth rescue, usual class: activators; 0.19% of 330,000 active; AID 485353; calls by dose curve; also: potency is read from the fitted curve at half-maximal effect; 0% is about no effect; nearly all actives have a fitted effect of over 55% in size
Vaccinia Venus: inhibitors of vaccinia virus (Venus reporter) | Vaccinia virus Venus reporter expression, fluorescence | Potency, µM (series often up to 36.5 µM), without a hit: at the top dose activity change, negative = inhibition, usual class: inhibitors | 0.46% of 330,000 active; calls by dose curve; tested in A549 cells; also: potency is read from the fitted curve at half-maximal effect; % is scaled to controls: 0 for no effect and ±100 for the full control effect; nearly all actives have a fitted effect of over 30% in size
VACV mCherry inh: inhibitors of vaccinia virus infection (mCherry reporter signal) | Vaccinia virus mCherry reporter infection, fluorescence | Potency, µM (highest dose often 36.5 µM), for inactives: at the top dose activity change, negative = inhibition, hits mostly inhibitors | 0.63% of 310,000 active | AID 720579; calls by dose curve; tested in A549 cells; also: potency is read from the fitted curve at half-maximal effect; % is scaled to controls: 0 for no effect and ±100 for the full control effect; nearly all actives have a fitted effect of over 35% in size
AmpC inh detg: blocks E. coli AmpC beta-lactamase in detergent assay; AmpC hydrolysis of nitrocefin, absorbance 480 nm, 0.01% Triton; Potency, µM (top dose mostly 114 µM), for inactives: top-dose activity change, negative = inhibition, hits mostly inhibitors; 0.041% of 370,000 active; AID 485294;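 also: potency is read from the fitted curve at half-maximal effect; 0% = no-compound wells and -100% = no-enzyme wells; nearly all actives have a fitted effect of over 25% in size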
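AmpC (5.3 nM in the dispensed reagent) in 20 mM phosphate pH 7.0 with 0.01% (detergent screen) or 0.0001% Triton X-100 was preincubated with compounds for 15 min at room temperature. Nitrocefin was then added from an 800 uM solution, and hydrolysis was followed at 480 nm.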
SARS PLpro yeast-2: Validates SARS-CoV PLpro inhibitor hits in yeast. shares compounds with SARS PLpro yeast-1. yeast expressing SARS-CoV PLpro, growth phenotype rescue. calls only. 19% of 1,000 active. AID 652038; call rule not given here
* hit, by the source's call; i = inactive; u = inconclusive; x = no result shown; + = active, no number; [ ] = another dose, or the depositor's remark. In the library only some 1.4% were active in any assay of this set; here they are far more common. Unless noted, calls follow the shape of the dose curve; as a rule, active = well fitted curve in the direction sought with a large enough effect; inconclusive = small, poorly fitted or top-dose-only effect, or another doubt; inactive = no such curve, though single readings can be large; an effect the other way counts as inactive or inconclusive.

SMILES | AMA1-RON2 inh | AmpC no deterg | SARS PLpro yeast-1 | Vaccinia Venus | VACV mCherry inh | AmpC inh detg | SARS PLpro yeast-2
COc1ccc(OCC(=O)Sc2ccc(C)cc2)cc1 | 55.5% | -33.3% | 2.82µM* | -20.7% | x | -4.9% | i
O=C(N/N=C/c1c(O)n(-c2ccccc2Cl)c(=O)c2ccccc12)C1COc2ccccc2O1 (stereo not drawn) | 84.2% | -27.0% | 11.2µM* | -0.6% | -16.0% | -3.1% | +
O=C(CN1CCCCC1)c1ccc(OC(F)F)cc1 | -13.2% | -18.8% | u | -6.8% | -11.8% | -0.5% | i
CC1(c2nnc(Cc3ccccc3)o2)CC(c2ccc(OC(F)(F)F)cc2)=NO1 (stereo not drawn) | 103.9% | 58.0% | 10µM* | -17.3% | u | -12.9% | i
CN1C(=O)/C(=C2/C=CC=CN2C)OC1=S | 42.2% | -5.4% | u | x | x | -14.4% | u
O=C(On1c(-c2ccccc2)nc2ccccc2c1=O)c1ccco1 | -9.4% | x | x | -11.4% | i | -3.6% | x
COc1ccc(CNC(=S)NC2CCCC2)cc1 | 4.4% | -8.4% | u | -4.0% | -8.7% | -8.4% | +
Cc1cc(C(=O)N/N=C/c2ccc3c(c2)OCO3)c(C)n1-c1ccc(F)cc1 | 0.8% | -43.8% | -1.8% | -4.0% | -0.8% | 3.3% | x
Cc1ccc(-n2c(-c3cc(-c4ccco4)[nH]n3)n[nH]c2=S)c(Br)c1 | 93.5% | -45.7% | 3.3% | -8.8% | -3.4% | -4.1% | x
CC(=O)NC(c1ccc(C)cc1)c1cc(Cl)c2cccnc2c1O (stereo not drawn) | 84.3% | -15.4% | u | u | u | -14.6% | +
Cc1ccc(/C=N/N2CCN(Cc3ccc(C)cc3)CC2)cc1 | -26.6% | 19.6% | -1.1% | -12.4% | -3.7% | 7.1% | x
CN(C(=O)c1ccc(NC(=O)C2CCCN(C(=O)OC(C)(C)C)C2)cc1)C1CCCC1 (stereo not drawn) | -4.8% | 176.1% | u | -16.2% | -24.5% | x | i
CCc1nnc(NC(=O)c2cnccn2)s1 | 209.5% | -16.0% | u | -9.5% | -8.4% | 8.3% | i
CN1N=C(C(=O)N2CCOc3ccc(CN4CCCC(C(=O)c5cccnc5)C4)cc3C2)CCC1=O (stereo not drawn) | x | x | x | -6.8% | -11.6% | x | x
COc1ccc(CCSc2n[nH]c(C(C)C)n2)cc1 | x | x | x | -15.0% | -9.6% | x | x
COc1cc(CNc2ccccc2Oc2cc(=O)n(C)c(=O)n2C)cc(OC)c1OC | 11.8% | 117.3% | 7.0% | -16.9% | -5.8% | 0.2% | x
O=C(Cc1ccc(OCC2CCCCC2)cc1)NO | x | x | x | 14.9% | -15.9% | x | x
O=C(COc1ccc(F)c(Cl)c1)N1CCN(c2ccccn2)CC1 | -3.0% | 1.2% | u | -13.3% | -8.7% | 1.5% | i
O=C(COC(=O)CC1CCCC1)Nc1cccc(F)c1 | 8.2% | -41.8% | u | x | x | -1.5% | i
O=C(CNS(=O)(=O)c1ccc2ccccc2c1)OCc1csc(-c2ccccc2)n1 | -13.7% | -17.8% | 3.16µM* | -17.9% | -3.0% | -12.1% | i
O=C(NCCc1cccnc1)c1cnn(-c2ncc3c(n2)-c2ccccc2CC3)c1C1CC1 | x | x | x | -10.2% | -24.3% | x | x
COc1cccc(/C=N/NC(=O)C(C)n2nc(C)c([N+](=O)[O-])c2C)c1O (stereo not drawn) | 64.0% | -45.2% | 11.2µM* | u | u | -16.8% | i
O=C(CSc1nnc(-c2ccccc2)n1Cc1ccccc1)NNC(=O)c1ccccc1O | 84.9% | -17.5% | 5.01µM* | u | u | -10.8% | i
Cc1cc2c(n1-c1ccc(C(=O)NCc3ccccc3Cl)cc1)CCCC2 | x | x | x | -9.7% | -23.0% | 27.3% | x
CN1CCOC(c2ccccc2)c2ccccc2C1 (stereo not drawn) | 0.5% | -16.9% | 5.01µM* | -14.4% | -7.9% | u | i
O=[N+]([O-])c1ccc2c(c1)C=C/C2=C/c1ccccc1 | x | x | x | -2.9% | -14.6% | x | x
